Holding throughout (assay): Cytotoxic Profiling of Annotated Libraries Using Quantitative High-Throughput Screening (AID 1296008); further: nearly all actives have a fitted effect of over 60% in size
Holding throughout (conditions): Five cell lines viability, CellTiter-Glo ATP luminescence, 48-72 h; max response: hits give low values

The subject of test [1] is CRL-7250. In a few lines: (§1)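 Cytotoxicity was measured as CellTiter-Glo ATP luminescence, read after 10 min at room temperature. Compound treatment of the cells lasted 48 or 72 hr at 37 degrees Celsius in a qHTS format.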
Test [2] deals with HEK293. In a few lines:
as §1

For test [3], the system named is HaCat. In a few lines:
as §1

In test [4] the test system is KB-3-1. In short, it runs like this: as §1
The test system of test [5] is NIH3T3. In a few lines: as §1

Values joined by “and” are separate entries in the source; they are usually repeats but may differ in a detail not shown here. Identical values can stand only once. Records with an inconclusive call do not appear. A structure can be active in one record and inactive in another. A number with no mark means an inactive call. Active and inactive are the calls of the source. The call rests on the fitted dose curve; in most records, active means well fitted inhibition curve with a large enough effect; inconclusive means small, poorly fitted or top-dose-only effect; inactive means flat fitted curve, though single readings scatter.
On the % scale 0 is the no-effect control and ±100 the full control effect; potency means the concentration at half of the fitted maximal effect.

Turning to `CCC(C)/C=C(C)/C=C/C1=CC2=C(Cl)C(=O)C(C)(OC(C)=O)C(=O)C2=CN1C1CCCCN(C(CCC(N)=O)C(=O)O)C1=O` (stereo unspecified), the compound was classed as inactive in test [1], in test [2], in test [3] and in test [4]. The max response in test [5] was -1.04%.
For the compound `C=CC1(C)C=C2C(O)CC3C(C)(C(=O)O)CCCC3(C)C2CC1` (stereo unspecified), the outcome in test [1], in test [2] and in test [3] was inactive. For the same compound, the figures for the max response in test [4] and in test [5] were 7.58% and -5.1%, respectively.
For `CCn1c2ccccc2c2cc(CNC)ccc21`, the max response in test [1] is -18% and 2.31%; in test [4], -23.4%; in test [5], -5.49%. Further, the Potency in test [2] was 18.4 µM (active). Also, the compound was classed as inactive in test [3], in test [4] and in test [5].
On to `COc1ccc([C@H]2Cc3cccc(O)c3C(=O)O2)cc1`, for which the max response in test [1] is -7.43%; in test [4], 9.62%. The call in test [2], in test [3] and in test [5] was inactive.
For the compound `CCC(=O)NS(=O)(=O)c1ccc(-c2c(-c3ccccc3)noc2C)cc1`, the result in test [1], in test [2], in test [4] and in test [5] was inactive. Moreover, the max response in test [3] is -10.3%; in test [4] it was -21.2%.
Regarding `COc1c(C)c(C(=O)c2ccc(N)c(C(=O)O)c2)n2ccccc12`, the max response in test [1] was -6.91%; in test [2] it was -16.3%; in test [3], -0.372%; in test [4], 4.57% and 7.45%. Besides, in test [3], the result was inactive.
For `COc1ccc(/C=C/C(=O)O[C@@H]2[C@@H](OC(C)=O)[C@@H](OC(C)=O)[C@H](O[C@H]3[C@@H]4C=CO[C@@H](O[C@@H]5O[C@H](CO)[C@@H](O)[C@H](O)[C@H]5O)[C@@H]4[C@@]4(CO)O[C@@H]34)O[C@H]2C)cc1O`, the max response was 3.11% in test [1], 9.42% in test [4] and 3.23% in test [5]. For the same compound, the compound was classed as inactive in test [2] and in test [3].
As for `N#Cc1ccnc(N2C(=O)CC[C@H]2C(=O)N(c2cncc(F)c2)[C@H](C(=O)NC2CC(F)(F)C2)c2ccccc2Cl)c1`, the max response in test [1] is -10.6%; in test [2], -9.11%; in test [3], -27%; in test [4], 1.75%; in test [5], -4.58%. The Potency in test [2] was 3.31 µM (active); in test [3], 23.4 µM (active).
Take `NS(=O)(=O)NCCNc1nonc1C(=Nc1ccc(F)c(Br)c1)NO`: the max response in test [1] was 3.38% and -8.95%; in test [2], -61.6%; in test [3], -46.4%; in test [4] it was 4.58% and 8.99%; in test [5], -8.59% and -38.3%. Moreover, the outcome in test [2], in test [3] and in test [5] was inactive.
On to `CC1=C(C)C(=O)OC(C(C)C2C(O)CC3C4C5OC5C5(O)CC(OC6OC(CO)C(O)C(O)C6O)CC(O)C5(C)C4CCC32C)C1` (stereo unspecified), for which the outcome in test [1], in test [2] and in test [3] was inactive. Also, the max response in test [4] was 0.502%; in test [5], -0.676%.
Turning to `CC(=O)OC1C=C(C(=O)O)C2(CO)CCC(C)C(C)(CCc3ccoc3)C2C1` (stereo unspecified), the max response in test [1] is -9.02%. The outcome in test [2], in test [3], in test [4] and in test [5] was inactive.
As for `O=C(Nc1cccnn1)N1CCC(=Cc2cccc(Oc3ccc(C(F)(F)F)cn3)c2)CC1`, the max response in test [1] was -4.32%; in test [3], -13.4%; in test [5], -5.09% and -8.67%. Moreover, the Potency in test [2] is 8.2 µM (active) and 13.2 µM (active). In addition, the outcome in test [3] was inactive.
On to `O=C(C1CC1)N1CC[C@@H](Cc2n[nH]c(=O)n2-c2ccc(-c3ccc4occc4c3)cc2)C1`, for which the max response is -4.78% and -21.6% in test [1]; -2.96% in test [3]; -10.7% in test [5]. Also, the compound was called inactive in test [2], in test [3] and in test [4].
For `Cc1c(-c2ccnn2C)cc(C(=O)NCc2ccc(S(C)(=O)=O)cn2)c(=O)n1-c1cccc(C(F)(F)F)c1`, the max response in test [1] was 0.591% and -4.37% and 3.84%; in test [2], -6.6% [middle of 4 runs]; in test [4], 2.1% and 7.91%; in test [5] it was 0.936% and -17.4% and -7.73%. Further, the outcome in test [1] and in test [4] was inactive.
`NCc1ccc(OCCCc2sc(-c3ccc4c(c3)/C(=N/Nc3nc5ccccc5s3)CCC4)nc2C(=O)O)cc1`: the max response was -14.2% in test [1], 0.629% in test [3], -25.7% in test [4] and -6.71% in test [5]. Also, the Potency in test [2] is 2.95 µM (active); in test [3], 3.71 µM (active).
On to `CC(C)N(C[C@H]1O[C@@H](n2cnc3c(N)ncnc32)[C@H](O)[C@@H]1O)C1CC(CCc2nc3ccc(C(C)(C)C)cc3[nH]2)C1` (stereo partly specified), for which the max response in test [1] is -0.229%; in test [3] it was 3.92%; in test [4], 5.25%; in test [5] it was -7.24% and -17.7%. In addition, the compound was classed as inactive in test [1] and in test [3]. In addition, the Potency in test [2] was 7.41 µM (active).
Regarding `CC(O)C(O)/C=C/C=C/C(=O)O[C@@H]1C=C2COC(=O)[C@]2(O)[C@@]2(C)CCCC(C)(C)C12` (stereo partly specified), the max response in test [1] is 3.05%; in test [4], 8.55%. Moreover, the result in test [2], in test [3] and in test [5] was inactive.
`Cc1onc(-c2ccccc2)c1C(=O)N[C@@H]1C(=O)N2[C@@H]1SC(C)(C)[C@@H]2C(=O)O`: the max response in test [1] is 4.38%; in test [2] it was 3.77% and -1.97%; in test [3] it was -3.02% and -31.5%. For the same compound, the result in test [1], in test [4] and in test [5] was inactive.
As for `C=CC1(C)CC(O)C2(CCC3C(C)(C(=O)O)CCCC3(C)C2=O)C1` (stereo unspecified), the max response in test [1] was -1.04%; in test [3], -1.18%; in test [5] it was 1.85%. Further, the compound was classed as inactive in test [2] and in test [4].
For the compound `NS(=O)(=O)OC[C@@H]1C[C@@H](n2ccc3c(N[C@H]4CCc5ccccc54)ncnc32)C[C@@H]1O`, the Potency was 1.3 µM (active) and 651 nM (active) in test [1]; 291 nM (active) and 366 nM (active) in test [2]; 5.17 µM (active) in test [3].
Take `NC1CCC(N[C@@H]2C[C@H]2c2ccccc2)CC1` (stereo partly specified): the max response in test [1] is 1.1%; in test [2] it was -15.5% and -3.29%; in test [3] it was -1.71%; in test [5] it was 3.03%. Further, the call in test [1], in test [3], in test [4] and in test [5] was inactive.
Consider `CO/N=C(/C(=O)N[C@@H]1C(=O)N2C(C(=O)O)=C(CSC(=O)c3ccco3)CS[C@H]12)c1csc(N)n1`, for which the max response in test [1] is -7.13% and 1.26%; in test [2], 3.45% and -9.59%; in test [3], 4.84%; in test [4], -14.5%; in test [5], 0.301% and -3.25%. Besides, in test [3], the outcome is “inactive; activator”. Also, the call in test [4] was inactive.
As for `CCN[C@@H]1C[C@H](N)[C@@H](O[C@H]2OC(CN)=CC[C@H]2N)[C@H](O)[C@H]1O[C@H]1OC[C@](C)(O)[C@H](NC)[C@H]1O`, the max response in test [1] was -13%; in test [2] it was -0.314%; in test [4] it was 9.12%; in test [5], -0.755% and 2.29%. Further, the call in test [1], in test [3] and in test [4] was inactive.
Consider `CN(C)c1cccc(-c2c3c(=O)n(-c4ccccc4Cl)[nH]c3cc(=O)n2C)c1`, for which the max response was 3.76% in test [1], 5.47% in test [4] and -12.2% in test [5]. The figures for the Potency in test [2] and in test [3] were 5.88 µM (active) and 14.8 µM (active), respectively. The call in test [2], in test [3] and in test [5] was inactive.
`CC(C)Nc1cc(-c2c[nH]c(C(=O)N[C@H](CO)c3cccc(Cl)c3)c2)c(Cl)cn1`: the figures for the max response in test [1], in test [2] and in test [4] were -4.72%, -74.1% and -26.9%, respectively. Also, the Potency in test [2] was 26.3 µM (active); in test [3] it was 2.59 µM (active) and 14.8 µM (active).
`Cc1nn(C)c2c1C(c1ccc(C(F)(F)F)cc1)C(C#N)=C(N)O2` (stereo unspecified): the max response in test [1] is 4.37%; in test [2], -4.39% and 2.32%; in test [3], -6.13% and -14.3%; in test [4], 9.42%; in test [5], 1.84%. Also, the call in test [1] and in test [5] was inactive.
Take `CC[C@H]1OC(=O)[C@H](C)[C@@H](O[C@H]2C[C@@](C)(OC)[C@@H](O)[C@H](C)O2)[C@H](C)[C@@H](O[C@@H]2O[C@H](C)C[C@H](N(C)C)[C@H]2O)[C@@](C)(O)C[C@@H](C)[C@@H]2N[C@@H](COCCOC)OC([C@H]2C)[C@]1(C)O`: the values for the max response in test [1], in test [3] and in test [5] were -11.1%, -20.8% and -6.11%, respectively. Besides, the result in test [2] and in test [4] was inactive.
For the compound `Cc1c(N2C(=O)c3ccc(C(=O)O)cc3C2=O)c(=O)n(-c2ccccc2)n1C`, the compound was classed as inactive in test [1], in test [2], in test [3], in test [4] and in test [5].
`C[C@]12C=CC(=O)C=C1CC[C@@H]1[C@@H]2[C@@H](O)C[C@@]2(C)[C@H]1CC[C@]2(O)C(=O)COC(=O)CCC(=O)O`: the max response is 2.71% in test [1], -0.357% in test [2] and 2.8% in test [4]. The call in test [3], in test [4] and in test [5] was inactive.
As to `CC1=C2C3OC(=O)C(C)C3(O)CCC2(C)CCC1=O` (stereo unspecified), the max response in test [1] was -29.1%. For the same compound, the call in test [2], in test [3], in test [4] and in test [5] was inactive.
For `C/C(=C\CO)CC/C=C(\C)C(=O)O[C@H]1[C@H](OC2OC=C(C(=O)O)C3CCC(C)(O)C23)O[C@H](CO)[C@@H](O)[C@@H]1O` (stereo partly specified), the values for the max response in test [1], in test [3] and in test [5] were -10.5%, 1.01% and 0.631%, respectively. For the same compound, the compound was called inactive in test [2] and in test [4].
For the compound `CC(=O)O[C@H]1C[C@@H]2[C@]3(CC[C@]4(C)[C@@H](C5(C)CCC(C(C)(C)O)O5)[C@@H](O)C[C@@]24C)C[C@@]32CC[C@H](O[C@@H]3OC[C@@H](O)[C@H](O)[C@H]3O)C(C)(C)[C@H]12` (stereo partly specified), the max response in test [1] is 4.65%; in test [5], 1.48%. The call in test [2], in test [3] and in test [4] was inactive.
Take `CC(=O)NCCCCn1c2c(c3ccccc31)C(=O)NCC2`: the max response in test [1] is 4.55%. Also, the compound was classed as inactive in test [2], in test [3], in test [4] and in test [5].
As to `COc1cc(N2CCC(O)CC2)ccc1Nc1cc(Nc2ccccc2S(=O)(=O)C(C)C)c2cc[nH]c2n1`, the Potency in test [1] was 33.1 µM (active); in test [2], 12.8 µM (active) and 11.7 µM (active); in test [3] it was 8.31 µM (active); in test [4], 14.3 µM (active); in test [5] it was 4.67 µM (active). In addition, the max response in test [1] was -7.16%.

The values are drawn from PubChem BioAssay (NCATS).
